HTR5A inv ag: HTR5A inverse agonists in luminescence cell assay, primary screen, counter-screen for OPRM1-OPRD1 heterodimer inverse agonist project, full-deck HTS. AID 504634, 2011. actives 0.083% (n = 340,000). HTR5A cell line, inverse agonism. inhibition, % at 9.3 µM. 5-hydroxytryptamine receptor 5A (Homo sapiens), P47898; in the data active means inhibition mostly above about 23%, no sharp cut-off; inactive means mostly below about 18%;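 further: 0% = cells with DMSO and 100% = no-cell wells with DMSO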
HTR5A ag: HTR5A agonists in luminescence cell assay, primary screen, counter-screen for OPRM1-OPRD1 heterodimer agonist project, full-deck HTS. 5-hydroxytryptamine receptor 5A (Homo sapiens), P47898. cell-based. activation, % at 9.3 µM. actives 0.61% (n = 340,000); in the data active means activation mostly above about 9.5%, no sharp cut-off; inactive means mostly below about 7.6%;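 further: 0% = cells with vehicle only and 100% = reference agonist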
OPRM1-OPRD1 ag: agonists of OPRM1-OPRD1 heterodimerization, primary screen, cell-based, luminescence | Mu-type opioid receptor (Homo sapiens) + Delta-type opioid receptor (Homo sapiens), … | cells | activation, % at 9.3 µM | actives 0.3% (n = 340,000) | AID 504326, 2011; in the data active means activation above about 18%;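 further: 0% = vehicle-treated cells and 100% = reference agonist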
Target sequence (P35372 whole entry, looked up): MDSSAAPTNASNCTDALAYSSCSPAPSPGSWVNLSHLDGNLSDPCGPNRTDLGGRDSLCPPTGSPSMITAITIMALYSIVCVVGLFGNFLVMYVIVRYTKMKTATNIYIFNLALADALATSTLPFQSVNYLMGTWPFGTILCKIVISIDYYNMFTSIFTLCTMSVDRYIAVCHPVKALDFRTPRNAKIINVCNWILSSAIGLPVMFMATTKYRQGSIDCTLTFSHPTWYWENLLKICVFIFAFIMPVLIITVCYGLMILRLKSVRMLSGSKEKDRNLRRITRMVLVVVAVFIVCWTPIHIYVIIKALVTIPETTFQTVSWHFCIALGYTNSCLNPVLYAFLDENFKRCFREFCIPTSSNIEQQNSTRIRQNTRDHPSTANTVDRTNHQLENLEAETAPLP
Target sequence (P41143 whole entry, looked up): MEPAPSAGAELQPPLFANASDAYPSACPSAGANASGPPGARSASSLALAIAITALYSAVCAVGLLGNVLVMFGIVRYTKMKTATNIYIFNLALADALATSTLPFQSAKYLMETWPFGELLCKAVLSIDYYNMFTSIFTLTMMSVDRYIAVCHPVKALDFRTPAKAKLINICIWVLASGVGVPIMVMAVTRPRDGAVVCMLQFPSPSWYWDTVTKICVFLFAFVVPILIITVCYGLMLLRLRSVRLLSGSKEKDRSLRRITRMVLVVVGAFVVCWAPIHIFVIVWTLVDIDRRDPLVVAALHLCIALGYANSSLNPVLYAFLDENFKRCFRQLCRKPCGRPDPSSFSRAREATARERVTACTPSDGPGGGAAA
MOR-DOR inv ag-1: inverse agonists of MOR-DOR heterodimerization, primary screen, cell-based, luminescence | actives 0.21% (n = 340,000) | inhibition, % at 9.3 µM | cell-based MOR-DOR heterodimer luminescence, inverse agonism | Mu-type opioid receptor (Homo sapiens) + Delta-type opioid receptor (Homo sapiens), …; in the data active means inhibition above about 22%, passing the limit was not always enough;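 further: 0% = cells with DMSO and 100% = wells without cells with DMSO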
MOR-DOR inv ag-2: inverse agonists of MOR-DOR heterodimerization, counter-screen for HTR5A inverse agonist project, cell-based, luminescence; U2OS counter-screen cells, complementation luminescence; shares compounds with HTR5A inv ag; 190 tested, under 10 active; inhibition, % at 9.3 µM;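 further: 0% = cells with DMSO and 100% = wells without cells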
HTR5A inv confrm: HTR5A inverse agonists, retest of hits, confirmation, cell-based, luminescence; 190 tested, under 10 active; inhibition, % at 9.3 µM; shares compounds with HTR5A inv ag; HTR5A-expressing cells, inverse agonism;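 further: 0% = cells with DMSO and 100% = no cells with DMSO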
Active calls of the source: *; i = inactive; · = not tested or not shown. Most compounds without a hit are left out; they make up all but 1.1% or so of the library. Unless noted, how the calls were made is not given here.

SMILES	HTR5A inv ag	HTR5A ag	OPRM1-OPRD1 ag	MOR-DOR inv ag-1	MOR-DOR inv ag-2	HTR5A inv confrm
Cc1cc(C)c(S(=O)(=O)Nc2ccc(N(C)C)cc2)c(C)c1-n1cnnn1	3	4	2	-11	·	·
CCn1nc(NS(=O)(=O)c2ccccc2[N+](=O)[O-])c2cc3ccc(C)cc3nc21	6	-3	-3	13	·	·
O=C(Nc1cc(Cl)cc(Cl)c1)c1ccno1	9	-2	-3	15	·	·
CCSc1nc(C)cc(Oc2ccc(=O)n(C)n2)n1	89*	-2	-1	3	-192	-13
Cc1ccc(S(=O)(=O)NCc2ccccc2)cc1C(=O)N(C)CC(=O)Nc1c(Cl)cccc1Cl	-6	-3	-2	9	·	·
O=C(C[n+]1ccccc1)N/N=C/c1cc(Br)cc(Br)c1O	41*	-12	-6	25	5	34
CCNC(=O)C12CCC(C)(c3nc4cc(C)c(C)cc4nc31)C2(C)C (centres undefined)	11	-4	-3	13	·	·
O=C(NCc1nnc(SCC(=O)N2CCCC2)o1)c1ccccc1	45*	-18	-3	12	i	-99
CCCN(CC(=O)Nc1ccccc1C)C(=O)c1ccc(-c2ccc(C(C)=O)cc2)o1	43*	-5	-3	14	-60	-8
CN(C)/N=C/c1cc([N+](=O)[O-])ccc1O	28*	-9	-1	8	-23	7
O=C1C2CCC(C2)C1CN1CCOCC1 (centres undefined)	5	-1	-4	18	·	·
CN(C)S(=O)(=O)c1ccc(Cl)c(C(=O)OCC(=O)NC(=O)NC2CCCC2)c1	96*	1	2	-8	-16	14
CN(C)CCCN(C(=O)c1ccc2c(c1)CCCC2)c1nc2c(F)cccc2s1	-15	4	5	-28	·	·
Cc1cc(O)c(NC(=S)NC(=O)c2ccc(-c3ccc(Cl)cc3)o2)cc1C	65*	-29	-5	23	-139	-10
CCCN1Cc2cccc(C(=O)NCc3ccccc3OC)c2C1=O	37*	3	-2	10	-236	-41
N/C(=N\OC(=O)CCN1C(=O)c2ccccc2C1=O)c1ccccn1	47*	2	-1	3	i	-14
O=C(CN(C1CCCCC1)S(=O)(=O)c1ccccc1)NCC1CCCO1 (centres undefined)	-21	7	-1	4	·	·
CC1(C(=O)N2CCN(C(=O)c3ccco3)CC2)CC1(Br)Br (centres undefined)	-5	0	-3	17	·	·
COc1cccc(CNC(=O)Cc2ccc(S(=O)(=O)N3CCOCC3)s2)c1	38*	-15	2	-13	49*	-5
COC(=O)c1cccc2c1NC(=O)C2=O	21	-4	-5	26	·	·
Cc1cc(OC(F)F)ccc1NC(=S)NCCc1ccccc1	-23	0	0	3	·	·
COc1ccccc1NNC(=O)c1cc(C(C)(C)C)nn1Cc1ccccc1	-12	7	-4	19	·	·
COc1cccc(N(CC(=O)N/N=C(\C)c2cccs2)S(C)(=O)=O)c1	-21	2	-1	4	·	·
CN(C)S(=O)(=O)c1cc(NC(=O)CN2CCN(c3ccccc3F)CC2)ccc1Cl	0	0	0	2	·	·
CC(C)(C)n1nnnc1C(c1ccc(Cl)cc1)N1CCCc2ccccc21 (centres undefined)	14	3	-2	13	·	·
SMILES	HTR5A inv ag	HTR5A ag	OPRM1-OPRD1 ag	MOR-DOR inv ag-1	MOR-DOR inv ag-2	HTR5A inv confrm
O=C(NCC(=O)N(c1ccccc1)C(C(=O)NC1CCCCC1)c1cccnc1)c1ccco1 (centres undefined)	-5	-4	-4	23	·	·
CC(C)Cn1c(N)c(S(=O)(=O)c2cccs2)c2nc3ccccc3nc21	38*	-8	-3	17	-52	0
O=[N+]([O-])c1ccc(S(=O)(=O)Nc2cccc(-c3ccc(N4CCOCC4)nn3)c2)cc1	43*	-1	5	-35	-21	-13
CCCOC(=O)c1ccc(NC(=O)c2cccc(S(=O)(=O)N3CCN(C(C)=O)CC3)c2)cc1	-35	12	7	-60	·	·
CC(=O)N1CCc2c(sc(NC(=O)c3ccc([N+](=O)[O-])o3)c2C#N)C1	32*	-13	6	-40	24	-5
O=[N+]([O-])c1cccc(/C=N/Nc2nc(NCc3ccccc3)nc(N3CCOCC3)n2)c1O	88*	-32	-3	15	0	12
Cc1cc(N(CCO)CCO)ccc1N=Nc1cc(F)ccc1F	27*	-10	-4	21	-6	12
OCC[C@@H]1C[C@H](O)[C@@H](O)[C@@]2(OCCCc3ccccc32)O1	44*	-17	0	0	-5	3
Cc1ccc(S(=O)(=O)Nc2cccc(C(=O)N3CCN(c4ccccc4O)CC3)c2)cc1F	6	-2	-2	12	·	·
Cc1cc(C)nc(N/N=C/c2cc(Br)ccc2O)n1	33*	-11	2	-11	23	3
CCOC(=O)C1=C(C)N(CCCC(=O)O)C(=O)NC1c1ccccc1 (centres undefined)	-3	2	-3	16	·	·
O=C(NNc1ccc([N+](=O)[O-])cn1)Nc1ccc(N=Nc2ccccc2)cc1	36*	-9	3	-14	-45	18
CCOC(=O)CCNC(=O)N1CCCC(Cc2ccccc2)(C(=O)OCC)C1 (centres undefined)	24*	-8	-1	4	0	13
Cc1cccc(C)c1N(CC(=O)N1CCCC1)S(C)(=O)=O	-28	9	-1	4	·	·
COCCN(C(=O)c1ccccc1Oc1ccccc1)c1c(N)n(CC(C)C)c(=O)[nH]c1=O	35*	-14	-2	8	-415	-5
Cc1ccc(C2(C)NC(=O)N(CC(=O)NC3CCCCC3)C2=O)cc1 (centres undefined)	7	-5	2	-10	·	·
Cc1cc(C)nc(N/N=C/c2ccccc2OCc2ccc(Br)cc2)n1	-20	1	0	-1	·	·
Cc1cc2n(n1)C(c1ccc3c(c1)OCO3)Nc1c(C)cccc1-2 (centres undefined)	33*	-5	3	-13	-45	-5
Cc1cc(=O)oc2cc(OCC(=O)NCCc3c[nH]c4ccc(F)cc34)ccc12	-29	-2	-1	7	·	·
N#CCSc1nnc(-c2ccc3c(c2)OCO3)o1	25*	-10	-2	10	-4	1

Bioassay records from PubChem BioAssay.
